In all, about 360,000 compounds went through this assay and about 8,200 (2.3%) were called active. This is one part of a sample in which actives are shown more often than they occur. A number with no mark means an inactive call. Rule as the data show it: active = inhibition above about 27%; inactive = the rest.
What follows are compounds tested against Fructose-bisphosphate aldolase (Mycobacterium tuberculosis (strain ATCC 25618 / H37Rv)) (UniProt P9WQA3) (assay: Mtb FBA enzyme inhibitors, primary screen, biochemical, fluorescence, strain H37Rv (AID 588726;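 also: 0% = vehicle and 100% = reference inhibitor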)). Conditions: purified M. tuberculosis FBA, fluorescence read-out, at 1 µM, stronger effect = higher value.
Chain of Fructose-bisphosphate aldolase (Mycobacterium tuberculosis (strain ATCC 25618 / H37Rv)) (P9WQA3 whole entry, looked up): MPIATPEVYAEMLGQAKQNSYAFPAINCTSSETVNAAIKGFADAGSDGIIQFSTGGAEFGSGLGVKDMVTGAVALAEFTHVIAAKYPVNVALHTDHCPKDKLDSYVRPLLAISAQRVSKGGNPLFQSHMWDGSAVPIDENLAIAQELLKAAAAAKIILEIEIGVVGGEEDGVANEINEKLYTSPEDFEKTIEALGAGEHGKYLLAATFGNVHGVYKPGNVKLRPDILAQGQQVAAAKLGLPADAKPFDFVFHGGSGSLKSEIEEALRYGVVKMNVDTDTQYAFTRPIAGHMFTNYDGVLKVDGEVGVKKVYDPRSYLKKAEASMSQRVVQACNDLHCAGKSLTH

| Structure (SMILES) | inhibition |
| --- | --- |
| O=C1N=C(N2CCOCC2)CS1 | -1.54% |
| Cc1ccc(-c2nc(COC(=O)c3c(C)noc3C)cs2)cc1 | 1.63% |
| CCCCNc1c(-c2cccc(Sc3ccc(OC)cc3)c2)nc2ccccn12 | 40.1% (active) |
| CCN1CCc2c(C#N)c(NCc3ccccc3)nc(NCCO)c2C1 | 33.9% (active) |
| Cc1c(CC(=O)NCC(=O)NCC(=O)O)c(=O)oc2cc3oc4c(c3cc12)CCCC4 | 16.6% |
| CCN(C(=O)COC(=O)CCC(=O)c1cccs1)C1CCCCC1 | 4.65% |
| CN(CCC1CCOCC1)C(=O)CC1C(=O)NCCN1Cc1cccc(F)c1 (stereo not given) | 5.7% |
| C=CCSc1nc(N)cc(=O)[nH]1 | 3.86% |
| C=CCc1c(C)nc2cc(-c3ccccc3)[nH]n2c1=O | 33.2% (active) |
| C=CCn1c(N)c(S(=O)(=O)c2cccs2)c2nc3ccccc3nc21 | 163% (active) |
| COc1ccc(C(=O)/C=C/Nc2ccccn2)cc1 | 4.41% |
| O=C(COc1ccccc1Cl)N1N=C(c2cccs2)CC1c1ccco1 (stereo not given) | 7.49% |
| COc1ccc2sc(-c3ccccc3OC)c(-c3ccc(OCCN4CCCC4)cc3)c2c1 | 0.37% |
| Cc1cccc(NC(=O)c2sc3nc(N4CCOCC4)c4c(c3c2N)CCCC4)c1 | 39.1% (active) |
| COc1ccc(/C=N/n2c(C)cc(C)cc2=O)cc1 | 3.54% |
| O=S(=O)(c1cccc(C(F)(F)F)c1)N1c2ccccc2-n2cccc2C1c1cccnc1 (stereo not given) | -0.16% |
| CC(C)CCNC(=O)CC1C(=O)N(Cc2ccccc2)C(C)c2nc3ccccc3n21 (stereo not given) | -2.2% |
| N#Cc1ccccc1S(=O)(=O)N1CCN(Cc2c(O)ccc3ccccc23)CC1 | 2.66% |
| O=C(NCc1ccco1)c1sc2cccc(F)c2c1Cl | 5.05% |
| O=[N+]([O-])c1cccc(C=NN=Cc2ccccc2O)c1 | 1.54% |
| C=CCn1c(N)c(C(=O)OCC(C)C)c2nc3ccccc3nc21 | 88.6% (active) |
| COc1ccc(CCNC(=O)CSc2nc(C)nc3c2oc2ccccc23)cc1OC | 0.84% |
| CCCCNC(=O)CCNC(=O)c1ccc(C(C)(C)C)cc1 | -0.2% |
| COc1cc2c(cc1OC)C(C)N(S(=O)(=O)c1cnc(Cl)c(Cl)c1)CC2 (stereo not given) | -4.46% |

| Structure (SMILES) | inhibition |
| --- | --- |
| CCc1ccc(Nc2ncc3c(n2)CC(c2ccco2)CC3=O)cc1 (stereo not given) | 8.11% |
| COc1ccc(NC(=O)CSc2ncnc3[nH]ncc23)cc1 | 1.84% |
| COc1cc(C(=O)NC2CCN(C)CC2)ccc1Nc1ncc2c(n1)N(C1CCC(O)CC1)CCC(=O)N2C (stereo not given) | 1.68% |
| O=C(NNc1c2ccccc2nc2ccccc12)c1cc2ccccc2cc1O | -10.4% |
| Cc1ccccc1N1C(=O)C(Oc2ccc(Cl)cc2)C1CNCC1CCCO1 (stereo not given) | -3.19% |
| CCOC(=O)c1cc(C)nc(S(C)(=O)=O)c1C#N | 3.95% |
| O=C(NCCCN1CCCC1=O)C(=O)NCC1OCCN1S(=O)(=O)c1ccc(Br)cc1 (stereo not given) | 6.34% |
| O=S(=O)(NCCSc1ccccn1)c1ccc(Cl)cc1 | -1.18% |
| CCCCCN1CC(O)=C(c2ccccc2)C1=N | -3.67% |
| CCOc1ccc(S(=O)(=O)NCCSc2ccccc2)cc1 | 1.75% |
| O=C(Nc1ccccc1)c1ccccc1NC(=O)C(F)(F)F | -0.1% |
| COC(=O)c1c(C)c(C)nc(N)c1C#N | 82.5% (active) |
| Cc1ccc(S(=O)(=O)NCc2ccc(C(=O)NC3CCC(C)CC3)cc2)cc1 (stereo not given) | -7.12% |
| CCOc1ccc(-c2nc(C)sc2CC(=O)O)cc1 | 5.29% |
| COC(=O)[C@@H]1C[C@@]2(O)[C@@H](O)[C@@H](O)[C@@H](O)C[C@H]2N1Cc1ccc(C)s1 | -1.21% |
| CC1(C)Cc2c(sc3nc(SCC(=O)NCc4ccccc4)n(-c4ccccc4)c(=O)c23)CS1 | 1.67% |
| CCN(CC)c1ccc2cc(C(=O)O)c(=O)oc2c1 | 36.2% (active) |
| COc1ccc(CCNC(=O)Cn2c(=O)n(CC3CCCO3)c(=O)c3ccccc32)cc1OC (stereo not given) | 4.02% |
| Cc1c(C)c2ccc(OCC(=O)N3CCC(C(=O)O)CC3)c(C)c2oc1=O | 119% (active) |
| Cc1ccccc1OCC(=O)NNC(=O)c1ccc(-n2cncn2)c([N+](=O)[O-])c1 | -1.97% |
| O=C(CCCN1C(=O)c2cccc3cccc(c23)C1=O)N1CCN(Cc2ccc3c(c2)OCO3)CC1 | 10.2% |
| CCN1CCN(C(=O)Cn2nc(C)n3c(cc4c(OC)cccc43)c2=O)CC1 | 195% (active) |
| O=S(=O)(c1ccc(Br)cc1)n1ccc2ccccc21 | -4.37% |
| O=C(CN(C(=O)c1csnn1)c1cccc(Cl)c1)NC1CCCC1 | 2.14% |

| Structure (SMILES) | inhibition |
| --- | --- |
| CCCCN=C(N)/C(C(=O)OCC)=C(\O)c1ccc(OC)cc1 | -0.66% |
| CCCCCN(C(=O)NC(=O)Nc1ccccc1OC)S(C)(=O)=O | -0.28% |
| Cc1cc(C)c(NC(=S)N2CCCC2C(=O)O)c(C)c1 (stereo not given) | 0.88% |
| CCOC(=O)CNC(=O)CSc1ncccc1-c1nc2ccccc2[nH]1 | 8.03% |
| N#Cc1c(C(F)(F)F)cc(-c2cccs2)nc1N1CCCCC1 | 11% |
| CCOC(=O)c1c(C)c(C(=O)NCCc2ccc(S(N)(=O)=O)cc2)c(C)n1CC | -2.42% |
| COc1cc2c(-c3ccc4c(c3)OCO4)c(-c3ccsc3)oc(=O)c2cc1OC | 2.51% |
| O=C(Nc1ccc(Cl)cn1)c1ccccc1-c1ccccc1 | -2.1% |
| O=c1c(-c2ccccc2)coc2c(CN3CCOCC3)c(O)ccc12 | 36.3% (active) |
| Cc1cccc(NC(=O)c2ccc3c(=O)n(CC4CCCO4)c(=S)[nH]c3c2)c1 (stereo not given) | -2.72% |
| CCOc1ccc(C(=O)Nc2c3c(nn2-c2ccccc2)CS(=O)(=O)C3)cc1 | 0.76% |
| CC(C)(C)NC(=O)c1cc(NC(=O)c2ccco2)cc(NC(=O)c2ccco2)c1 | 1.27% |
| CC1(C)Cc2cccc(OCC(=O)N3CCN(c4ccc([N+](=O)[O-])cc4)CC3)c2O1 | -5.39% |
| COc1ccc(N(CC(=O)Nc2ccc(F)c(F)c2)S(=O)(=O)c2c(C)[nH]c(=O)[nH]c2=O)cc1 | 0.84% |
| COc1ccc(CNC(=O)C[C@H]2C[C@H](C(=O)N3CCOCC3)[C@@]3(C)c4[nH]c5cc(CCC(=O)N(C)C)ccc5c4CCN3C2=O)cc1OC | -3.63% |
| COCCCNC(=O)CC1C[C@H](C(=O)N2CCCCC2)[C@@]2(CCc3ccccc3)c3[nH]c4ccccc4c3CCN2C1=O (stereo not given in full) | 0.45% |
| COc1ccc(NC(=O)/C(N=Nc2cccc(S(=O)(=O)Nc3ccc(SC(F)F)cc3)c2)=C(\C)O)cc1 | -0.31% |
| Cc1cc(C(=O)OCC(=O)N2C(C)CCCC2C)c2ccccc2n1 (stereo not given) | 6.33% |
| COc1ccc(OCC(=O)N2CCN(C(=O)c3cccs3)CC2)cc1 | 1.53% |
| CNc1cncc(-c2ccc(NS(C)(=O)=O)cc2)n1 | 174% (active) |
| CCC(C)(C)n1nnnc1CN1CCN(c2nc3ccc(C)cc3cc2C#N)CC1 | 3.89% |
| Cc1ccc(S(=O)(=O)N2CC(=O)Nc3ccccc32)cc1C | -0.25% |
| CCCNc1ncnc2sc(C)c(C)c12 | 2.22% |
| Cc1ccc(C2Nc3cccc4cccc(c34)N2)cc1 | 49.3% (active) |

| Structure (SMILES) | inhibition |
| --- | --- |
| FC(F)Oc1ccccc1C1CC(c2ccc(Br)s2)Nc2ncnn21 (stereo not given) | 1.95% |
| O=C(CSCc1ccccc1Cl)NNC(=O)c1ccccc1 | -0.9% |
| CCCCNC(=O)c1ccc(-n2c(=S)[nH]c3ccccc3c2=O)cc1 | -2.52% |
| C[C@H]1CN([C@@H](C)CO)C(=O)c2cc(Br)cnc2O[C@H]1CN(C)S(=O)(=O)c1cccs1 | 27.8% (active) |
| Cc1noc(C)c1COC(=O)COc1ccc(-c2ccccc2)cc1 | -1.21% |
| CS(=O)(=O)Nc1ccc(C(=O)N2CCCC2)cc1 | 4.14% |
| C=CCn1c(CCNC(=O)c2ccccc2F)nnc1SCC(=O)Nc1ccc(OC)cc1 | 43.4% (active) |
| O=C(NNC(=O)C1CCN(c2ncccn2)CC1)c1ccccc1 | 1.54% |
| O=C(O)CC(Cn1cnnn1)c1ccccc1 (stereo not given) | 3.12% |
| CC(Oc1cccc(Cl)c1)C(=O)NC1CC(C)(C)NC(C)(C)C1 (stereo not given) | 0.76% |
| CCOC(=O)C1CCN(Cc2c(C(=O)N3CCOCC3)nc3c(C)cccn23)CC1 | 8.49% |
| O=C(COc1ccc(Cl)cc1)Nc1ccc2oc(=O)ccc2c1 | 2.76% |
| O=C(Nc1ncc2c(n1)CC(c1ccco1)CC2=O)c1ccc(Cl)cc1 (stereo not given) | -1.48% |
| CCC1CCCCN1C(=O)CSc1nc2c(c(=O)n(C)c(=O)n2C)n1C (stereo not given) | 0.65% |
| COc1ccc(OC)c(CN2C(=O)CCC2(C)C(=O)NC2CCCCCC2)c1 (stereo not given) | -0.66% |
| OCC1(CO)CC2(C1)CC(CO)(CO)C2 | 0.01% |
| COC(=O)C1=C(N)Oc2cc(C)[nH]c(=O)c2C1c1ccc(Cl)cc1 (stereo not given) | -1.06% |
| CCOC(=O)C1=C(N)N(c2ccc(C)cc2)C2=C(C(=O)CCC2)C1c1cccs1 (stereo not given) | -1.49% |
| CCCOc1ccc2c3c(c(=O)oc2c1OCCC)CCC3 | 16% |
| Cc1ccc(-c2nc3ccccc3[nH]c2=O)cc1 | 76.5% (active) |
| CC(C)(C)OC(=O)NC(Cc1ccccc1)C(=O)NC(CSC1CCCCO1)C(=O)NN (stereo not given) | -0.07% |
| C/C=C(/C)C(=O)OC1Cc2c(ccc3ccc(=O)oc23)OC1(C)C (stereo not given) | 26.4% |
| CN(C)CCCn1c(N)c(C#N)c2nc(C#N)c(C#N)nc21 | 61.1% (active) |
